According to PubChem BioAssay (NCI):
About 83,000 compounds went through this panel and 20% of them were active in at least one assay; those are over-represented in the sample as a whole.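 A percent growth of 40 corresponds to 60% growth inhibition; 0 means no net growth; -100 means all cells died. Active threshold: below 10.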 Calls of active or inactive are those of the source.

Test system: MCF7 breast
Assay: NCI-60 one-dose screen, 48 h (100 = growth as untreated, 0 = no growth, -100 = all killed)
Details: 10 µM unless noted

SMILES | growth
CN(C)c1ccc(-c2nc(-c3ccccc3)c(-c3ccccc3)[nH]2)cc1 | 83.1% (inactive)
Cc1n[nH]c2ccc(Br)cc2c1=O | 108% (inactive)
CCOc1cccc(/C=N/NC(=O)c2cccc(Nc3ccnc(C(F)(F)F)c3)c2)c1O | 17.4% (inactive)
COc1ccc(CNc2c3ccccc3nc3ccccc23)c(OC)c1 | 14.5% (inactive)
COc1ccc2c(c1)c(-c1nc(-c3c[nH]c4ncccc34)cs1)cn2CCO | 20.1% (inactive)
COc1ccc(C(O)c2cc3c(N)c(C(=O)Nc4cccc(Cl)c4C)sc3nc2C)cc1 (stereo not given) | 17% (inactive)
CC1CCN(C(=S)SCC(=O)NC(=O)c2ccccc2)CC1 | 95.7% (inactive)
CS(=O)(=O)Nc1cc(-c2ccc3ncc(C#N)c(Nc4ccc(F)c(Cl)c4)c3c2)cnc1Cl | 4.03% (active)
CCN1C(=O)N(CC)C2C1NN=c1s/c(=C3\C(=O)N(CC(C)C)c4ccccc43)c(=O)n12 (stereo not given) | 15.1% (inactive)
O=C(CI)NC(=O)NC(=O)NCc1ccccc1 | 12% (inactive)
CCn1cc(CNc2ccc(C(=O)Nc3cc4cc(OC)c(OC)cc4c(C)n3)cc2)cn1 | 46.6% (inactive)
C=CCN1C(=O)c2cccc3c(N4CCOCC4)ccc(c23)C1=O | -0.408% (active)
CC1=C2[C@@H](CC1)[C@]1(C)O[C@@](c3ccccc3)(C[C@H]1OC(=O)CO)[C@H]2OC(=O)/C=C/c1ccccc1 | 78.6% (inactive)
CSc1nc(C)c([N+](=O)[O-])c(N)n1 | 94.3% (inactive)
CCOC(=O)c1c(C)nc2c(c1N)/C(=C/c1ccc(OC)cc1)C(=O)N2Cc1ccccc1 | 22.8% (inactive)
